Source: PubChem BioAssay
RORg inh = inhibitors of mouse ROR gamma transcriptional activity. P51450. Drosophila S2 Gal4-RORgamma UAS-luciferase reporter, 20 h. Potency, µM (top dose mostly 53.6 µM), actives largely listed as inhibitors. hit rate 5.4% among 310,000. AID 2551; also: nearly all actives have a fitted effect of over 60% in size
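Read-out: Photinus luciferase luminescence; inhibitors lower reporter signal. Insect Schneider cells with Gal4-ROR gamma fusion under metallothionein promoter, UAS reporter; 700 uM final copper sulfate induction, 20 hr, ambient temperature.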
PKM2 act = PKM2 (human) enzyme activation | Potency, µM (titrated, usually from 57.5 µM), most hits filed as activators | purified PKM2, Kinase-Glo ATP luminescence, activation; response scale: 0% is enzyme alone, no compound | P14618 | hit rate 0.34% among 260,000; also: nearly all actives have a fitted effect of over 55% in size
Target sequence (P14618 whole entry, looked up): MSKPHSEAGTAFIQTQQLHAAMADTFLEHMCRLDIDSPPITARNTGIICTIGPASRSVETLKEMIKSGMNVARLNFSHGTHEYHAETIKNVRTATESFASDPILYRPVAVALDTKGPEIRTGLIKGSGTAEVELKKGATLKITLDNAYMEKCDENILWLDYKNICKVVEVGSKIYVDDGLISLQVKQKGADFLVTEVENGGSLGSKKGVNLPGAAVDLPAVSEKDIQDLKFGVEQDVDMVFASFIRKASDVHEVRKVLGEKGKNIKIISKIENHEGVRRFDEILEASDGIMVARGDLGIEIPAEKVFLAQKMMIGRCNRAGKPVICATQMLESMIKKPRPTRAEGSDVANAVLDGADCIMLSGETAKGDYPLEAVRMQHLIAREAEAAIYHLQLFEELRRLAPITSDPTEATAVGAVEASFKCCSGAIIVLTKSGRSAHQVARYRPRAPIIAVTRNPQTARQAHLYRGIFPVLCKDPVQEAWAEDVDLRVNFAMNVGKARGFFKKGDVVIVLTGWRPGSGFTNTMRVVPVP
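hPK-M2, >95% pure; 0.1 mM ADP / 0.5 mM PEP final; imidazole pH7.2 buffer w/ 7 mM MgCl2, 50 mM KCl; 1 h RT; Kinase-Glo lum. Intermediate enzyme activity for dual inhibitor/activator qHTS.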
CtBP-E1A inh = inhibitors of CtBP/E1A interaction | activity change, % (test concentration not listed) | AID 651724 | hit rate 0.49% among 340,000 | AlphaScreen GST-E1A/His-CtBP binding, 1536-well; stronger effect = lower value; in the data active = activity change below about -65%; inconclusive = mostly about -30% to -63%
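Steps: dispense buffer (Tris pH 8.0, NaCl 300 mM, TCEP 1 mM, BSA, Tween 20); add 5X protein mix (GST-E1A, His-CtBP, 125 nM each); pin 23 nL compound; 2 h at 37 °C, dark; add 5X beads (50 ug/mL); 1 h; read.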
Gal4-VP16 FLuc = inhibits Gal4-VP16 luciferase reporter, ROR gamma counter-screen; hit rate 3.5% among 310,000; Drosophila S2 Gal4-VP16 UAS-luciferase, luminescence, 20 h; Potency, µM (series often up to 53.6 µM), usual class: inhibitors;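 also: Gal4-VP16 expression switched on by copper sulfate through the metallothionein promoter; nearly all actives have a fitted effect of over 50% in size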
Six1-Eya2 inh = inhibitors of human Six1/Eya2 interaction; Q15475+O00167; AlphaScreen GST-Six1/His-Eya2 binding, biochemical; stronger effect = lower value; activity change, % (test concentration not listed); hit rate 0.56% among 360,000; in the data active = activity change below about -65%; inconclusive = mostly about -30% to -63%
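Six1/Eya2 binding was read as AlphaScreen signal after compounds were pinned into GST-Six1 plus His-tagged Eya2 (5X stock 250/500 nM) in pH 8.0 Tris/NaCl/TCEP buffer, beads added, then incubated 1 h, 37 C, dark.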
Numbers stand for hits; [ ] = dose if it differs, or a comment. In the library only some 5.6% were active in any assay of this set; here they are far more common. Unless noted, calls follow the shape of the dose curve; as a rule, active = well fitted curve in the direction sought with a large enough effect; inconclusive = small, poorly fitted or top-dose-only effect, or another doubt; inactive = no such curve, though single readings can be large; an effect the other way counts as inactive or inconclusive.

How did CCOC(=O)c1ccc(NC(=O)CCc2nc(-c3ccc(C)cc3)no2)cc1 do in these assays?
RORg inh: inconclusive; PKM2 act: inactive; CtBP-E1A inh: inactive; Gal4-VP16 FLuc: 7.94µM; Six1-Eya2 inh: inactive

How did O=C(COC(=O)C12CC3CC(CC(O)(C3)C1)C2)Nc1ccc(Cl)c(S(=O)(=O)N2CCOCC2)c1 do in these assays?
CtBP-E1A inh: inactive; Six1-Eya2 inh: inactive

What do the screens show for `COc1ccc(-c2csc(NC(CO)c3nc4ccccc4n3Cc3ccc(C)cc3)n2)cc1` (stereo unspecified)?
CtBP-E1A inh: inconclusive; Six1-Eya2 inh: inactive

What do the screens show for `S=c1[nH]c2ccccc2n2cccc12`?
RORg inh: 0.891µM; PKM2 act: inactive; CtBP-E1A inh: inactive; Gal4-VP16 FLuc: 5.62µM; Six1-Eya2 inh: inactive

Results for Cn1ccnc1SCC(=O)N(C1CCCCC1)C1CCCCC1 ?
RORg inh: 11.2µM; PKM2 act: inactive; CtBP-E1A inh: inactive; Gal4-VP16 FLuc: inconclusive; Six1-Eya2 inh: inactive

Results for CCCCCCCCCCCCCC[C@@H](O)[C@@H](O)[C@@H](N)CO ?
RORg inh: inactive; Gal4-VP16 FLuc: inactive

Results for FC(F)(F)c1ccc(Cl)c(NC(=S)N/N=C/c2ccccc2Cl)c1 ?
RORg inh: 2.2µM; PKM2 act: inactive; Gal4-VP16 FLuc: inconclusive; Six1-Eya2 inh: inactive

How did Cc1ccc(CC2CC(=O)N(c3nc4ccccc4n3C)C2=O)cc1 (stereo unspecified) do in these assays?
RORg inh: 12.6µM; PKM2 act: inactive; CtBP-E1A inh: inactive; Gal4-VP16 FLuc: inconclusive; Six1-Eya2 inh: inactive

How did O=C(Nc1nc2ccccc2s1)C1CCCO1 (stereo unspecified) do in these assays?
RORg inh: inactive; PKM2 act: inactive; CtBP-E1A inh: inactive; Gal4-VP16 FLuc: inactive; Six1-Eya2 inh: inactive

Results for O=C(/C=C/c1c(F)cccc1Cl)Nc1nc2ccccc2[nH]1 ?
RORg inh: 4.5µM; PKM2 act: inactive; CtBP-E1A inh: inactive; Gal4-VP16 FLuc: inconclusive; Six1-Eya2 inh: inactive

How did Cc1csc(NC(=O)c2sccc2C)n1 do in these assays?
RORg inh: inactive; CtBP-E1A inh: inactive; Gal4-VP16 FLuc: inconclusive; Six1-Eya2 inh: inactive

What do the screens show for `CC(C)c1ccc(OCc2ccc(C(=O)O)o2)cc1`?
RORg inh: 2.8µM; PKM2 act: inactive; CtBP-E1A inh: inactive; Gal4-VP16 FLuc: inconclusive; Six1-Eya2 inh: inactive

How did O=[N+]([O-])C(=C1Nc2ccccc2N1)C(Cl)=C(Cl)Cl do in these assays?
RORg inh: 11.2µM; PKM2 act: inactive; CtBP-E1A inh: inactive; Gal4-VP16 FLuc: inconclusive; Six1-Eya2 inh: inactive

What do the screens show for `C=CCNC(=S)NCC1COc2ccccc2O1` (stereo unspecified)?
RORg inh: 11µM; PKM2 act: inactive; CtBP-E1A inh: inactive; Gal4-VP16 FLuc: inactive; Six1-Eya2 inh: inactive

Results for COc1cc(/C=N/NC(=O)Cc2ccccc2)ccc1Oc1ccc([N+](=O)[O-])cc1[N+](=O)[O-] ?
RORg inh: inactive; PKM2 act: inactive; CtBP-E1A inh: inactive; Gal4-VP16 FLuc: inactive; Six1-Eya2 inh: inactive

How did CN(c1ccc(C(=O)Nc2nccs2)cc1)S(=O)(=O)c1ccccc1 do in these assays?
RORg inh: 2.82µM; PKM2 act: inactive; CtBP-E1A inh: inactive; Gal4-VP16 FLuc: inactive[0.365 µM]; Six1-Eya2 inh: inconclusive

How did COc1ccccc1C1C2=C(N=C3SCC(=O)N31)c1ccccc1CC2 (stereo unspecified) do in these assays?
RORg inh: 11.2µM; PKM2 act: inactive; CtBP-E1A inh: inactive; Gal4-VP16 FLuc: inactive; Six1-Eya2 inh: inactive

What do the screens show for `CCN(C(=O)C(C)OC(=O)c1nn(-c2ccccc2C(F)(F)F)cc1O)c1ccccc1` (stereo unspecified)?
CtBP-E1A inh: inactive; Six1-Eya2 inh: inactive

How did Cc1ccc(NC(=S)N2CC(C)OC(C)C2)cc1C (stereo unspecified) do in these assays?
RORg inh: 16µM; PKM2 act: inactive; CtBP-E1A inh: inactive; Gal4-VP16 FLuc: inconclusive; Six1-Eya2 inh: inactive

How did Cc1ccc2nc(-c3ccc(NC(=O)COCC(=O)O)cc3)sc2c1 do in these assays?
RORg inh: inactive; PKM2 act: inactive; CtBP-E1A inh: inactive; Gal4-VP16 FLuc: inactive; Six1-Eya2 inh: inactive

What do the screens show for `Cc1ccc(NC(=S)Nc2cc(C(=O)O)ccc2N2CC3CC(C2)c2cccc(=O)n2C3)cc1C` (stereo unspecified)?
RORg inh: 5µM; PKM2 act: inactive; CtBP-E1A inh: inactive; Gal4-VP16 FLuc: 20µM; Six1-Eya2 inh: inactive

Results for Cc1c2cnn(CC(=O)NCCCN3CC(C)CC(C)C3)c(=O)c2c(C)n1Cc1ccccc1Cl (stereo unspecified) ?
RORg inh: inactive; CtBP-E1A inh: inactive; Gal4-VP16 FLuc: inactive; Six1-Eya2 inh: inactive

How did CCOC(=O)[C@]12CCCC=C1N(Cc1ccc3c(c1)OCO3)C(=O)[C@H](CC(=O)NCCC(C)C)C2 do in these assays?
CtBP-E1A inh: inactive; Six1-Eya2 inh: inactive

How did O=C(NCCc1ccccc1)c1ccc([N+](=O)[O-])cc1 do in these assays?
RORg inh: 7.94µM; PKM2 act: inactive; CtBP-E1A inh: inactive; Gal4-VP16 FLuc: inconclusive; Six1-Eya2 inh: inactive

How did O=[N+]([O-])c1ccc(/C=N/N=C/c2ccc([N+](=O)[O-])o2)o1 do in these assays?
RORg inh: 1.12µM; CtBP-E1A inh: inactive; Gal4-VP16 FLuc: 4.47µM; Six1-Eya2 inh: inactive

What do the screens show for `CCC(=O)c1ccc(OCC(=O)OCC(=O)N(CCC#N)c2ccc3c(c2)OCCO3)cc1`?
CtBP-E1A inh: inactive; Six1-Eya2 inh: inactive

Results for CCCn1nnc(NC(=S)NC(=O)/C=C/c2ccco2)n1 ?
RORg inh: inactive; PKM2 act: inactive; CtBP-E1A inh: inactive; Gal4-VP16 FLuc: inactive; Six1-Eya2 inh: inactive

Results for OCCC1CN(CC2CCCCC2)CCN1CC1CCCCC1 (stereo unspecified) ?
RORg inh: inactive; PKM2 act: inactive[11.5 µM]; CtBP-E1A inh: inactive; Gal4-VP16 FLuc: inactive; Six1-Eya2 inh: inactive

How did Cc1nc(Nc2ccccc2)sc1C do in these assays?
RORg inh: 3.5µM; PKM2 act: inactive; CtBP-E1A inh: inactive; Gal4-VP16 FLuc: 13µM; Six1-Eya2 inh: inactive

How did CCNC(=O)C(=O)N/N=C/c1cc([N+](=O)[O-])ccc1O do in these assays?
RORg inh: 11µM; PKM2 act: inactive; CtBP-E1A inh: -94; Gal4-VP16 FLuc: inconclusive; Six1-Eya2 inh: -92

Results for Cc1cccc(-n2ncc3c2CCCC3NC(=O)CCN2CCCO2)c1C (stereo unspecified) ?
RORg inh: inactive; PKM2 act: inactive; CtBP-E1A inh: inactive; Gal4-VP16 FLuc: inactive; Six1-Eya2 inh: inactive

How did CC(Oc1ccc(Cl)cc1)C(=O)N/N=C/c1ccsc1 (stereo unspecified) do in these assays?
RORg inh: 11µM; PKM2 act: inactive; CtBP-E1A inh: inactive; Gal4-VP16 FLuc: inconclusive; Six1-Eya2 inh: inactive

Results for CCN1C(=O)[C@H]2[C@@H](c3ccc(OC)cc3)N3C(=O)CN(CCOC)C(=O)[C@@]3(Cc3ccccc3)[C@H]2C1=O ?
RORg inh: inactive; PKM2 act: inactive; CtBP-E1A inh: inactive; Gal4-VP16 FLuc: inactive; Six1-Eya2 inh: inactive

Results for COC(=O)c1sc(NC(=S)NC(=O)c2ccccc2F)nc1C ?
RORg inh: inactive; PKM2 act: inactive; CtBP-E1A inh: inactive; Gal4-VP16 FLuc: inactive; Six1-Eya2 inh: inactive
